# Changes are numbered by the printed parent chain. Whole data set: some 24,000 sequences, median “enrichment r” near 0.99, cut for the highest 2% near 3.7. This is one part of a sample in which the highest values are shown more often than they occur.
# T1: UNK ZnF1-3 (human, UniProt Q9C0B0 31-174)
# T1 sequence: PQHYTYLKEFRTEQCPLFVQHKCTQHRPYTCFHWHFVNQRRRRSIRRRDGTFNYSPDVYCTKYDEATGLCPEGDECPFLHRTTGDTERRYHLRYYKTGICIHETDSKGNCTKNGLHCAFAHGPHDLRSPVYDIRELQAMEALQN
# B1: chr8:92086081:92086082:+_ENSG00000155100_ENST00000285420|hu_mus|motif|central (ssRNA)
# RNA: GGGAGUUCUACAGUCCGACGAUCAAUCCGAGGUGGUUGAUUCUCAAGUACCAAGUUUGAAAUGUUAACAGCAACAGAAUCGGUCUUACUGUCCUUGAAAGUCAAUUGCUUCAAUUGCUCCAGUUCUUCCCUGUGUUUUUGCUCCAACAGAGGAUUGAGCAUCA
# B2: chr3:10015032:10015033:+_ENSMUSG00000027533_ENSMUST00000029046|mus_mus|mus_mus_mus_hu_True|38_48 (ssRNA)
# RNA: GGGAGUUCUACAGUCCGACGAUCGUUUUUACCAUCACAAGUGAUGAUACAAUCUGGCUUGGCCAUUGCGCCCAUUUUUCGCAAAGCCAGUCCUACUCCUAGCUCUUUCAUGUAUUCAUCAAAGCCUUUGCUGUCCACCAGGCGCAACAGAGGAUUGAGCAUCA
# B3: chr2:48026839:48026840:+_ENSG00000116062_ENST00000540021|hu_hu|hu_hu_hu_mus_False|18_48 (ssRNA)
# RNA: GGGAGUUCUACAGUCCGACGAUCAUAGUGAGCCACUAGCGUCCUAAAUCUGGAACAGUGGCGGUCAUCCGAAAACUGGCCGAUGAAAAACUUUCCCAGUGAAGUGUCCACAAAGCACACACCAUAUACACGAGUGUGACCAGACAACAGAGGAUUGAGCAUCA
# B4: chr11:46405157:46405158:+_ENSG00000110492_ENST00000395566|hu_hu|hu_hu_hu_mus_False|18_28 (ssRNA)
# RNA: GGGAGUUCUACAGUCCGACGAUCCCCUCCCCACUUUGGGCACUUGGUGUGGGCGUGAGAGGACAGGCGUGAUUGACAGAGCUGACAGGAAGACAAAAGGCACUGGUGGGUCACAUCUCGGGCCUGGGGGAGAGGAGGGCUCCGCAACAGAGGAUUGAGCAUCA
# B5: chr11:46405157:46405158:+_ENSG00000110492_ENST00000395566|hu_hu|hu_hu_hu_mus_False|98_108 (ssRNA)
# RNA: GGGAGUUCUACAGUCCGACGAUCCCCUUAGGGGUGGGGCUGGGGAGUGUGGGCGUGAGAGGACAGGCGUGAUUGACAGAGCUGACAGGAAGACAAAAGGCACUGGUGGGUUAUAUCUUGGGCCUGUGGGAGAGGAGGGCUCCGCAACAGAGGAUUGAGCAUCA
# B6: chr11:46405157:46405158:+_ENSG00000110492_ENST00000395566|hu_hu|hu_hu_hu_mus_False|58_108 (ssRNA)
# RNA: B5 RNA with C39G, U40C, G41A, G42C, G43U, G44U, A45G, G78A, G83A, A86G
# B7: chr11:46405157:46405158:+_ENSG00000110492_ENST00000395566|hu_hu|hu_hu_hu_mus_False|18_108 (ssRNA)
# RNA: B5 RNA with C39G, U40C, G41A, G42C, G43U, G44U, A45G, U118C, U126G
# B8: chr11:46405157:46405158:+_ENSG00000110492_ENST00000395566|hu_hu|hu_hu_hu_mus_False|1_18 (ssRNA)
# RNA: B4 RNA with C111U, C113U, G138C, C139G, C141G, C142G
# B9: chr11:46405157:46405158:+_ENSG00000110492_ENST00000395566|hu_hu|hu_hu_hu_mus_False|8_108 (ssRNA)
# RNA: GGGAGUUCUACAGUCCGACGAUCCCCUUAGGGGUGGGGGCACUUGGUGUGGGCGUGAGAGGACAGGCGUGAUUGACAGAGCUGACAGGAAGACAAAAGGCACUGGUGGGUUAUAUCUUGGGCCUGUGAGAGGGAGGGGCUCCGCAACAGAGGAUUGAGCAUCA
# B10: chr6:83878822:83878823:+_ENSMUSG00000030016_ENSMUST00000032088|mus_hu|FALSE|FALSE (ssRNA)
# RNA: GGGAGUUCUACAGUCCGACGAUCCUCCUCGAGGAUUAAACCUGGGUCUCGACAUGGCUAUUUUCAAGAAAGCCUGAUUUAAUAAAGUAUAAGGUGGUGUUGAACCAUGUGAGGCAACGGCAUUCAGCUGCUGAAGCGCCAACUCAACAGAGGAUUGAGCAUCA
# B11: chr12:67691335:67691336:+_ENSG00000111530_ENST00000540319|hu_mus|motif|central (ssRNA)
# RNA: GGGAGUUCUACAGUCCGACGAUCCAUGGAGUCAUUUUUGGACAACUCUGACAACAGAUGUUCAAUAAGGUCUACAAAAACGGUAUUUCCGCAGCUCAUAACUAGGUGGCCAAGAGCAAUAAUUGUUCUUUUCCUCACUGCAAGCAACAGAGGAUUGAGCAUCA
# B12: chr15:75216061:75216062:-_ENSG00000178741_ENST00000564811|perfect_dup|motif|central (ssRNA)
# RNA: GGGAGUUCUACAGUCCGACGAUCUUUGUCAAGGCCCAGUUCCUCCGGAGUGGAGAUUCCCAGUUCAUUUAAAGUUGGUCGGAGUUCCUGGAUGACAUAGGGGUAGAUUUCCUUAUGAGGUCCUGCUUUGUCCUUAACAACCUCCAACAGAGGAUUGAGCAUCA
# B13: chr12:16048344:16048345:+_ENSG00000023734_ENST00000419869|hu_hu|hu_hu_hu_mus_True|8_18 (ssRNA)
# RNA: GGGAGUUCUACAGUCCGACGAUCAGAUCGUCCAUAAGUAAUAACCAAAAUCUCUCCUUCAGGAAUAUACUCCAUGCUGCUAACAGACAUAUUAAAAUUCAGAGAUUUCACUUCUGUCAUAGUAGCAUGAUCCCAAAGCCGAACCAACAGAGGAUUGAGCAUCA
# B14: chr16:94690093:94690094:+_ENSMUSG00000040785_ENSMUST00000117648|mus_mus|motif|central (ssRNA)
# RNA: GGGAGUUCUACAGUCCGACGAUCUGGGACUCCUGUGAGCAGACAGCAUCUUCCCAGGGUAAAAAAAAAAAAUAGCCAAUACGGAUUUAAAAAGUAUUUUAUAAUUGAUUACCAAAAUGUAGAUUAAUUGAAUCAUAAGCACUUCAACAGAGGAUUGAGCAUCA
# B15: chr4:6323411:6323412:-_ENSMUSG00000028245_ENSMUST00000029910|mus_hu|FALSE|FALSE (ssRNA)
# RNA: GGGAGUUCUACAGUCCGACGAUCAGAAAAAUAUUUUUAAUGUAGAAAAGAUGAAUAGCUGUAAUGAAAUACAAACCGUUCCUAUACACAGUAAACUUACUAAGAACUGCUAAUCCUUCUCCAGGUUCUUAGAAUCUGGGUACACAACAGAGGAUUGAGCAUCA
# B16: chr16:94690093:94690094:+_ENSMUSG00000040785_ENSMUST00000117648|mus_mus|FALSE|FALSE (ssRNA)
# RNA: B14 RNA with G82U, G83A
# B17: chr12:16048344:16048345:+_ENSG00000023734_ENST00000419869|hu_hu|hu_hu_hu_mus_True|18_78 (ssRNA)
# RNA: B13 RNA with U57C, A135G
# B18: chr12:42180722:42180723:-_ENSMUSG00000036295_ENSMUST00000043884|mus_hu|mus_mus_mus_hu_True|58_108 (ssRNA)
# RNA: GGGAGUUCUACAGUCCGACGAUCCUGUAGGAGCAGAAUCUGUGUGUUAGCUGGCAAUCUGGCUGGGAAAGUUAAAAGCCCUAAAUCAUUACAAUCCACUGUAGAUGCUUCCAUAUAAAUGGAUCUGGGUGUAAACCAAGGCCUCAACAGAGGAUUGAGCAUCA
# B19: chr7:125984895:125984896:+_ENSMUSG00000030982_ENSMUST00000106553|mus_mus|motif|central (ssRNA)
# RNA: GGGAGUUCUACAGUCCGACGAUCGUAGAAGGCAAGAGCUUAAAACCAAUCUGUAUAAAAGUAAAAAUAACAAAAACUUCGGAAUUCCAGGAAGAGUUAAUGGCAGCCAAGCAGAUCUUCCAGGAUGUGGCACUGGGACUCCCGCAACAGAGGAUUGAGCAUCA
# B20: 109710003_109710123_2987_3pUTR_ENSMUSG00000031924_ENSMUST00000034400|mouse|control|control (ssRNA)
# RNA: GGGAGUUCUACAGUCCGACGAUCUUCUGCCUCCCAAGUGCUGGGAUUAAAGAUUUAAAAAAAAAAAAGCAUCCUUUUUAUAUAAUAUAAAAUGACAUUACAUUAUCAGUAGUUCAAAAGAAGCCCUGGGUAUUGACGGAUUUCCAACAGAGGAUUGAGCAUCA
# B21: chrX:98838459:98838460:+_ENSMUSG00000034160_ENSMUST00000044475|mus_mus|FALSE|FALSE (ssRNA)
# RNA: GGGAGUUCUACAGUCCGACGAUCUCCCAAAUUCGAAUAGGCUUCUGCUAGAAGGGGAUUCUGUUUAAUUGCCAAGGUGCUAAAAUGAGCAGAUCUGUCCAGCCUUCGACACUGGAAGUGUAUAGAUGAAAGUAAUAAAAGAACCAACAGAGGAUUGAGCAUCA
# Target: T1, UNK ZnF1-3
# Assay: nsRBNS (natural sequence RNA bind-n-seq); RBNS binding buffer (assumed for nsRBNS): 25 mM Tris pH 7.5, 150 mM KCl, 3 mM MgCl2, 0.01% Triton X-100, 500 ug/ml BSA, 20 U/ml SUPERase-In, 4 C; UNK is unkempt and MSI1 is Musashi-1; names of the RNAs are library labels; protein concentration not given here; high values mean tight binding
row,Binder,binding signal
1,B1,1.01 enrichment R
2,B2,0.575 enrichment R
3,B3,1.2 enrichment R
4,B4,3.48 enrichment R
5,B5,3.34 enrichment R
6,B6,3.45 enrichment R
7,B7,4.17 enrichment R
8,B8,3.4 enrichment R
9,B9,4.04 enrichment R
10,B10,1.46 enrichment R
11,B11,0.704 enrichment R
12,B12,0.656 enrichment R
13,B13,0.71 enrichment R
14,B14,4.87 enrichment R
15,B15,1.02 enrichment R
16,B16,7.05 enrichment R
17,B17,0.91 enrichment R
18,B18,1.07 enrichment R
19,B19,3.93 enrichment R
20,B20,2.62 enrichment R
21,B21,1.64 enrichment R

# Source: PMC12136788
